Reference: PubChem BioAssay (NCI)
The panel holds about 83,000 compounds, 20% with a hit somewhere; the sample as a whole holds those more often.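 Single-dose data. Exposure time 48 hours. Values below 10 considered active.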 Calls of active or inactive are those of the source.

Experiments:
Assay in all cases: NCI-60 one-dose screen, 48 h (100 = growth as untreated, 0 = no growth, -100 = all killed)
Details in all cases: 10 µM unless noted
[1] = tested on: NCI-H23 lung
[2] = tested on: NCI-H226 lung
[3] = tested on: NCI-H322M lung
[4] = tested on: HOP-62 NSCLC
[5] = tested on: NCI-H460 lung
[6] = tested on: HOP-92 NSCLC
[7] = tested on: NCI-H522 lung
[8] = tested on: A549/ATCC NSCLC
[9] = tested on: 786-0 renal
[10] = tested on: COLO 205 colon

Measured: growth

CCc1c2c(nc3ccc(OC(=O)OCc4ccc(B5OC(C)(C)C(C)(C)O5)cc4)cc13)-c1cc3c(c(=O)n1C2)COC(=O)[C@]3(O)CC
active: [1] -30.6% | [2] -59.9% | [3] 1.92% | [4] -10.7% | [5] -6.28% | [6] 9.38% | [7] -28.3% | [8] 3.37% | [10] 7.72%
inactive: [9] 11.7%

O=c1c2c3c(sc2nc(N/N=C/c2ccc(Br)cc2)n1Cc1ccccc1)CCCC3
inactive: [1] 68.2% | [2] 79.6% | [3] 71.4% | [4] 65.6% | [5] 69.4% | [6] 57.8% | [7] 61.2% | [8] 74.8% | [9] 56.7% | [10] 75.4%

COc1ccc(NC(=O)CSc2nnc(-c3cc(-c4ccc(S(N)(=O)=O)cc4)nc4ccccc34)n2-c2ccccc2)cc1
inactive: [1] 102% | [2] 77.5% | [3] 93.8% | [4] 85.7% | [5] 91% | [6] 62.2% | [7] 78% | [8] 90.9% | [9] 88.4% | [10] 95.5%

O=Cc1c[nH]c2ccc(-c3csc4ccccc34)cc12
inactive: [1] 58% | [2] 73.8% | [3] 83.2% | [4] 42.8% | [5] 29.3% | [6] 55.9% | [7] 41.3% | [8] 48.1% | [9] 58.4% | [10] 71.6%

NC1=NCc2nc3ccccc3c(=O)n2C1
inactive: [1] 96.6% | [2] 94.9% | [3] 110% | [4] 98.4% | [5] 111% | [6] 67.5% | [7] 91.6% | [8] 93.9% | [9] 97.6% | [10] 124%

CS(=O)(=O)c1ccc(Nc2nc(N[C@H]3CCCC[C@H]3N)nc3cc[nH]c(=O)c23)cc1
active: [1] -5.38% | [2] -4.65% | [6] -8.34% | [7] -37% | [10] -3.93%
inactive: [3] 24.1% | [4] 21.1% | [5] 12.4% | [8] 33.6% | [9] 22.5%

FC(F)(F)c1cc(Nc2ccc3cc(OCCCN4CCOCC4)ccc3n2)ccc1Cl
active: [5] 6.76% | [7] -22.1% | [9] -64.5% | [10] -69.3%
inactive: [1] 36% | [2] 68.2% | [3] 66.4% | [4] 12.3% | [6] 26.1% | [8] 28.3%
